# Measured values as given in PubChem BioAssay AID1347383 (Zoeller Lab, School of Medicine, Boston University, 2020).
# The source made the active and inactive calls.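 Rule for the calls: active = cell survival after UV exposure 2 SD above solvent-only control wells at 10 µM, confirmed on one or two repeats; inactive = the rest.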
# Experiment: cell survival after pyrene fatty acid photosensitization – ZR-82 cells, Analyticon library, screen 2, phospholipid biosynthesis inhibitor project, primary screen (AID 1347383);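 note: survival reflects blocked phospholipid synthesis cutting uptake of the phototoxic fatty acid; compound and fatty acid exposure 3 h then viability read next day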
# Conditions: ZR-82 CHO cells, pyrene-fatty acid UV killing, CellTiter Blue, at 10 µM; peroxisome-deficient CHO-K1 variant, with DGAT-1, DGAT-2 and ACAT inhibitors unless noted
row,SMILES,outcome
1,CCC1CN2CCC3(C(=O)Nc4cccc(O)c43)C2CC1/C(=C/OC)C(=O)OC (stereo not drawn),inactive
2,CO[C@H]1[C@H](O)[C@H](O[C@H]2CC[C@]3(C=O)C4CC[C@]5(C)[C@H](C6=CC(=O)OC6)CC[C@]5(O)C4CC[C@@H]3C2)O[C@@H](C)[C@@H]1O (stereo partly drawn),inactive
3,CC#CC#Cc1ccc(C#CC(O)COC(C)=O)s1 (stereo not drawn),inactive
4,CC1(C)C=C2C(=O)C(C)(C)C(=O)C(C)(C)C2(O)OO1 (stereo not drawn),inactive
5,CC(=O)NCCc1c[nH]c2ccccc12,inactive [setting not given]
6,C[C@@]1(C(=O)O)CC[C@]2(C)CC[C@]3(C)C4=CC(=O)c5cc(O)c(O)cc5[C@]4(C)CC[C@@]3(C)[C@@H]2C1,inactive
7,CC(C)(C)C1(O)C[C@@H]2OC(=O)C[C@@]23C(=O)O[C@@H]2OC(=O)[C@@H](O)[C@]213 (stereo partly drawn),inactive
8,CC(C)[C@@H](C)/C=C/[C@@H](C)[C@H]1CC[C@@H]2[C@]1(C)CCC1[C@]23C=C[C@]2(C[C@@H](O)CC[C@]12C)OO3 (stereo partly drawn),inactive
9,CC1(C)OC1COc1c2occc2cc2ccc(=O)oc12 (stereo not drawn),inactive
10,COc1ccc(C23CCC(=O)C=C2N(C)CC3)cc1OC (stereo not drawn),inactive
11,COc1cc(C2c3cc4c(c(O)c3CC3COC(=O)C32)OCO4)cc(OC)c1O (stereo not drawn),inactive [setting not given]
12,C[C@@H]1CCC2[C@@H](C)C(=O)OC3O[C@]4(C)CCC1[C@]32OO4 (stereo partly drawn),inactive
13,CO[C@@H]1[C@H](O)[C@@H](O[C@@H]2C[C@H]3CC[C@@H]4C(CC[C@]5(C)[C@@H](C6=CC(=O)OC6)CC[C@]45O)[C@@]3(C)[C@H](O)C2)O[C@H](C)[C@@H]1O (stereo partly drawn),inactive
14,COc1ccc(C23C=C4C5CC6(O)CC7N(CCC57c5ccc(OC)c(OC)c5)C4(CC2NCC3)O6)cc1OC (stereo not drawn),inactive
15,C=CC1C[N+]2([O-])CCC1CC2C(O)c1ccnc2ccc(OC)cc12 (stereo not drawn),inactive
16,Oc1cc(O)cc(/C=C/c2ccc(O)cc2O)c1,inactive
17,C=C(C)[C@H]1CCC(C)=C[C@@H]1c1c(O)cc(CCCCC)cc1O,inactive
18,CC1=CC2/C=C(\C)CCC(O)C(O)/C=C/C(=O)C23C(=O)NC(CC(C)C)C3C1C (stereo not drawn),inactive
19,CO[C@H]1[C@H](O)[C@H](O[C@H]2CC[C@]3(C)C4CC[C@]5(C)[C@H](C6=CC(=O)OC6)CC[C@]5(O)C4CC[C@@H]3C2)O[C@@H](C)[C@@H]1O (stereo partly drawn),inactive
20,C=C[C@H]1CN2CC[C@H]1C[C@@H]2[C@@H](O)c1ccnc2ccccc12,inactive
21,CC[C@H]1CN2CC[C@H]1C[C@@H]2[C@@H](O)c1ccnc2ccc(OC)cc12,inactive
22,COc1ccc(CC2C(=O)OCC2Cc2ccc3c(c2)OCO3)cc1OC (stereo not drawn),inactive
23,CCCCCCCCCCCCCCCc1cccc(O)c1O,inactive
24,CC1(C)C=Cc2c(ccc3c4c([nH]c23)C(C)(C)C2CC35CCCN3C(=O)C2(C4)NC5=O)O1 (stereo not drawn),inactive
25,C=C1C(=O)CC2OC2(C)CC2OC(=O)C(=C)C2C(O)C1OC(=O)/C(C)=C\C (stereo not drawn),inactive
26,CO[C@@H]1[C@@H](O)[C@H](C)O[C@@H](O[C@H]2CC[C@]3(C)C4CC[C@]5(C)[C@H](C6=CC(=O)OC6)CC[C@]5(O)C4CC[C@@H]3C2)[C@H]1OC(C)=O (stereo partly drawn),inactive
27,COc1ccc(/C=C/c2cc(O)cc(O)c2)cc1,inactive [setting not given]
28,COc1cc2c(cc1OC)[C@@]13CCN4CC5=CCO[C@H]6CC(=O)N2[C@H]1[C@H]6[C@H]5C[C@H]43,inactive [setting not given]
